Results on nine compounds are retold here after PubChem BioAssay (NCI).

The panel holds about 83,000 compounds, 20% with a hit somewhere; the sample as a whole holds those more often.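 Percent growth is the endpoint: 0 to 100 indicates growth inhibition (40 means 60% inhibition), 0 means no net growth, and negative values indicate cell death.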 A number with no mark means an inactive call. Activity calls are given as the source filed them. The calls were made as follows: active = growth percent below 10; inactive = the rest.

What all share (assay): NCI-60 one-dose screen, 48 h (100 = growth as untreated, 0 = no growth, -100 = all killed)
For one experiment, the system named is NCI-H23 lung. Conditions: 10 µM unless noted.
The subject of a further experiment is NCI-H226 lung. Conditions: 10 µM unless noted.
The next experiment deals with NCI-H322M lung. The conditions noted are these: 10 µM unless noted.
The test system of another experiment is HOP-62 NSCLC. Conditions: 10 µM unless noted.
The subject of another experiment is NCI-H460 lung. Conditions: 10 µM unless noted.
The next experiment deals with HOP-92 NSCLC. Conditions: 10 µM unless noted.
A further experiment concerns A549/ATCC NSCLC. The conditions noted are these: 10 µM unless noted.
A further experiment has as its system 786-0 renal. Conditions: 10 µM unless noted.
The next experiment concerns COLO 205 colon. Conditions: 10 µM unless noted.
Another experiment has as its system DU-145 prostate. Conditions: 10 µM unless noted.
Another experiment concerns K-562 leukemia. Conditions: 10 µM unless noted.
A further experiment relates to MALME-3M melanoma. The conditions noted are these: 10 µM unless noted.
The next experiment relates to MDA-MB-231 breast. Conditions: 10 µM unless noted.
A further experiment deals with RXF 393 renal. Conditions: 10 µM unless noted.
The test system of a further experiment is SF-268 CNS. Conditions: 10 µM unless noted.
Another experiment deals with SF-295 CNS. Conditions: 10 µM unless noted.
For the next experiment, the system named is SF-539 CNS. The conditions noted are these: 10 µM unless noted.
The subject of a further experiment is UACC-257 melanoma. Conditions: 10 µM.
The test system of the next experiment is M14 melanoma. The conditions noted are these: 10 µM unless noted.
For another experiment, the system named is NCI-H522 lung. Conditions: 10 µM unless noted.

As for `Cc1cccc(NC(=O)c2sc3nc4c(cc3c2N)CCCC4)c1`, the growth with NCI-H23 lung was 65%; in the experiment with NCI-H226 lung, 64.8%; in the experiment with NCI-H322M lung, 37.2%; in the experiment with HOP-62 NSCLC, 37.8%; in the experiment on NCI-H460 lung, 27.6%; with HOP-92 NSCLC it was 56.5%. The growth in the experiment on A549/ATCC NSCLC was 31.5%; in the experiment with 786-0 renal, 59.8%; in the experiment with COLO 205 colon it was 26.9%; in the experiment on DU-145 prostate it was 45.6%; in the experiment with K-562 leukemia, 17.8%; with MALME-3M melanoma it was 24.9%. Besides, the growth was 60.9% in the experiment on MDA-MB-231 breast; 63.8% in the experiment on RXF 393 renal; 51.5% in the experiment with SF-268 CNS; 54.5% with SF-295 CNS; 48.5% with SF-539 CNS; 46.3% in the experiment with UACC-257 melanoma. In addition, the growth in the experiment on M14 melanoma was 30.3%.
With `Nc1c(C(=O)Nc2ccccc2)sc2nc3c(cc12)CN(Cc1ccccc1)CC3`, the growth was 79.1% in the experiment with NCI-H23 lung; 45.2% with NCI-H226 lung; 50% in the experiment with NCI-H322M lung; 52.1% in the experiment with HOP-62 NSCLC; 32.8% with NCI-H460 lung; 20.2% in the experiment on HOP-92 NSCLC. The growth with NCI-H522 lung is 80.2%; in the experiment on 786-0 renal, 28.8%; in the experiment with COLO 205 colon, 97.8%; in the experiment with DU-145 prostate it was 58.9%; in the experiment on K-562 leukemia, 61.1%; in the experiment with MDA-MB-231 breast, 42.6%. In addition, the growth was 49.9% in the experiment with RXF 393 renal; 48.8% in the experiment on SF-268 CNS; 66.4% with SF-295 CNS; 12.6% in the experiment on SF-539 CNS; 74% with UACC-257 melanoma; 82.2% in the experiment with M14 melanoma.
In the case of `Cc1c(C2=NNC(c3ccc4c(c3)OCO4)C2)[n+]([O-])c2ccccc2[n+]1[O-]` (configuration not stated), the growth with NCI-H23 lung is 93.8%; with NCI-H226 lung, 102%; in the experiment on NCI-H322M lung, 161%; in the experiment on HOP-62 NSCLC, 92.1%; in the experiment with NCI-H460 lung, 111%; in the experiment with HOP-92 NSCLC it was 83.6%. The growth with A549/ATCC NSCLC was 109%; in the experiment with 786-0 renal, 106%; with COLO 205 colon it was 101%; in the experiment on DU-145 prostate, 103%; with K-562 leukemia, 91.2%; with MALME-3M melanoma, 154%. Moreover, the growth was 102% in the experiment on MDA-MB-231 breast; 96.4% with RXF 393 renal; 114% in the experiment with SF-268 CNS; 105% with SF-295 CNS; 96.2% in the experiment on SF-539 CNS; 99.6% in the experiment on M14 melanoma.
In the case of `COc1cc(-c2nc(-c3nc4ccccc4[nH]3)cc3c2[nH]c2ccccc23)cc(OC)c1OC`, the growth in the experiment with NCI-H23 lung is 41.3%; in the experiment on NCI-H226 lung it was 72.6%; in the experiment on NCI-H322M lung it was 73.8%; in the experiment on HOP-62 NSCLC, 45.1%; in the experiment with NCI-H460 lung, 30%; with HOP-92 NSCLC, 9.1% (active). Moreover, the growth in the experiment with A549/ATCC NSCLC is 22.5%; with 786-0 renal, 82.6%; in the experiment on COLO 205 colon, 26.9%; in the experiment on DU-145 prostate, 53.8%; with K-562 leukemia it was 31.9%; with MALME-3M melanoma, 32.7%. The growth is 61.3% in the experiment with MDA-MB-231 breast; 70.6% with RXF 393 renal; 47.8% with SF-268 CNS; 1.13% (active) in the experiment with SF-295 CNS; 68.4% with SF-539 CNS; 41.7% in the experiment on UACC-257 melanoma. The growth in the experiment with M14 melanoma is 23.4%.
On to `CCCCC[C@@H]1Cc2cc(O)c(C(=O)O)c3c2[C@H](C[C@@]2(CCCO2)O3)O1`, for which the growth was 103% in the experiment on NCI-H23 lung; 110% with NCI-H226 lung; 121% in the experiment with NCI-H322M lung; 93.6% in the experiment with HOP-62 NSCLC; 121% with NCI-H460 lung; 4.89% (active) in the experiment on HOP-92 NSCLC. Also, the growth in the experiment on A549/ATCC NSCLC is 105%; in the experiment with 786-0 renal it was 103%; with COLO 205 colon, 112%; in the experiment with DU-145 prostate, 111%; in the experiment with K-562 leukemia, 58.1%; with MALME-3M melanoma, 121%. Further, the growth was 101% in the experiment on MDA-MB-231 breast; 73.4% in the experiment with RXF 393 renal; 116% in the experiment with SF-268 CNS; 101% with SF-295 CNS; 103% with SF-539 CNS; 103% in the experiment on M14 melanoma.
Take `COc1cc(-c2csc(NC(=O)c3cc(C(F)(F)F)cc(C(F)(F)F)c3)n2)cc(OC)c1OC`: the growth is -10.2% (active) in the experiment with NCI-H23 lung; 23.6% in the experiment with NCI-H226 lung; 32.7% with NCI-H322M lung; 46.4% with HOP-62 NSCLC; 13.8% with NCI-H460 lung; -10.6% (active) with HOP-92 NSCLC. The growth in the experiment on A549/ATCC NSCLC was 26.3%; in the experiment on 786-0 renal it was 41.6%; in the experiment with COLO 205 colon it was 37.7%; in the experiment on DU-145 prostate it was 35%; in the experiment with K-562 leukemia, 14.4%; in the experiment on MALME-3M melanoma it was 3.36% (active). For the same compound, the growth with MDA-MB-231 breast is 41.1%; in the experiment with RXF 393 renal it was 56.7%; in the experiment on SF-268 CNS, 35.4%; with SF-295 CNS it was 33.9%; in the experiment on SF-539 CNS, 56%; with M14 melanoma, 32.3%.
As for `COC1=CC(c2ccc[nH]2)=N/C1=C\c1[nH]c(C)c(C(=O)CCCCC(=O)Nc2ccccc2)c1C`, the growth was 34.4% in the experiment with NCI-H23 lung; 44.1% with NCI-H226 lung; 87.3% with NCI-H322M lung; 80.7% in the experiment with HOP-62 NSCLC; -38.8% (active) with NCI-H460 lung; -71.4% (active) in the experiment on HOP-92 NSCLC. Further, the growth in the experiment with A549/ATCC NSCLC is -21.4% (active); in the experiment with 786-0 renal it was 93.5%; with COLO 205 colon, 67.1%; in the experiment on DU-145 prostate, 6.29% (active); in the experiment on K-562 leukemia it was 62.4%; with MALME-3M melanoma it was 87.7%. Also, the growth in the experiment on MDA-MB-231 breast was -10.1% (active); in the experiment with RXF 393 renal, -63.9% (active); in the experiment with SF-268 CNS it was 44.1%; in the experiment on SF-295 CNS it was -2.61% (active); with SF-539 CNS it was 78.6%; in the experiment on UACC-257 melanoma it was 74.4%. Moreover, the growth in the experiment on M14 melanoma was 13.1%.
As for `O=C(CNC1CCCCC1)Nc1ccc(-c2nc3ccccc3s2)cc1`, the growth with NCI-H23 lung is 76.2%; in the experiment on NCI-H226 lung, 80.3%; with NCI-H322M lung it was 91.7%; in the experiment on HOP-62 NSCLC it was 85.2%; with NCI-H460 lung, 91.3%; with HOP-92 NSCLC, 48.8%. The growth in the experiment on A549/ATCC NSCLC is 88%; with 786-0 renal it was 70.6%; with COLO 205 colon, 95.4%; with DU-145 prostate, 89.3%; in the experiment on K-562 leukemia it was 49.5%; in the experiment with MALME-3M melanoma, 105%. The growth was 46.2% in the experiment with MDA-MB-231 breast; 68.5% in the experiment on RXF 393 renal; 78.4% in the experiment on SF-268 CNS; 85.9% with SF-295 CNS; 87.5% in the experiment with SF-539 CNS; 105% with UACC-257 melanoma. For the same compound, in the experiment on M14 melanoma, the growth was 89.4%.
As to `COc1cccc(-c2nc3sccn3c2-c2ccnc(NCCCNS(=O)(=O)c3ccc(F)cc3)n2)c1`, the growth is 16.2% in the experiment with NCI-H23 lung; 13.7% in the experiment with NCI-H226 lung; 64.7% with NCI-H322M lung; 82.4% in the experiment with HOP-62 NSCLC; 40.3% with NCI-H460 lung; 61.5% in the experiment with HOP-92 NSCLC. The growth is 41.6% with A549/ATCC NSCLC; 44.1% in the experiment on 786-0 renal; 17.1% with COLO 205 colon; 27.7% in the experiment with DU-145 prostate; 16.6% with K-562 leukemia; 32.4% in the experiment on MALME-3M melanoma. In addition, the growth with MDA-MB-231 breast is 53.2%; in the experiment with RXF 393 renal, 55%; with SF-268 CNS, 37%; in the experiment with SF-295 CNS, 24.7%; with SF-539 CNS, 66.7%; in the experiment on UACC-257 melanoma, 55.2%. For the same compound, in the experiment on M14 melanoma, the growth is 18.1%.
